Rows were chosen to be rich in hits. Some 5.5% of all compounds tested hit in one or more screens of this group.
Mito fusion act – qHTS Assay for Small Molecule Inhibitors of Mitochondrial Division or Activators of Mitochondrial Fusion. 320,000 compounds, 0.23% hits. S. cerevisiae fusion-defective mutant growth rescue, CellTiterGlo 48 h. Potency, µM (series often up to 46.1 µM), without a hit: at the highest dose growth rescue (activation), hits mostly activators. AID 485298, 2010; also: % of control where 0% means no effect; nearly all actives have a fitted effect of over 45% in size
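Yeast fusion mutant, YPEG (non-fermentable carbon), compound, 48 h at 37C non-permissive; CellTiterGlo added, 10 min RT, luminescence read. Rescued growth = division inhibition.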
RORg inh – qHTS for inhibitors of ROR gamma transcriptional activity | Drosophila S2 Gal4-RORgamma UAS-luciferase reporter, 20 h | 310,000 compounds, 5.4% hits | Potency, µM (highest dose often 53.6 µM), for inactives: at the highest dose activity change, negative = inhibition, actives largely listed as inhibitors | Nuclear receptor ROR-gamma (Mus musculus), P51450; also: % is scaled to controls: 0 for no effect and ±100 for the full control effect; nearly all actives have a fitted effect of over 60% in size
Target sequence (P51450 whole entry, looked up, the tested form may be a part): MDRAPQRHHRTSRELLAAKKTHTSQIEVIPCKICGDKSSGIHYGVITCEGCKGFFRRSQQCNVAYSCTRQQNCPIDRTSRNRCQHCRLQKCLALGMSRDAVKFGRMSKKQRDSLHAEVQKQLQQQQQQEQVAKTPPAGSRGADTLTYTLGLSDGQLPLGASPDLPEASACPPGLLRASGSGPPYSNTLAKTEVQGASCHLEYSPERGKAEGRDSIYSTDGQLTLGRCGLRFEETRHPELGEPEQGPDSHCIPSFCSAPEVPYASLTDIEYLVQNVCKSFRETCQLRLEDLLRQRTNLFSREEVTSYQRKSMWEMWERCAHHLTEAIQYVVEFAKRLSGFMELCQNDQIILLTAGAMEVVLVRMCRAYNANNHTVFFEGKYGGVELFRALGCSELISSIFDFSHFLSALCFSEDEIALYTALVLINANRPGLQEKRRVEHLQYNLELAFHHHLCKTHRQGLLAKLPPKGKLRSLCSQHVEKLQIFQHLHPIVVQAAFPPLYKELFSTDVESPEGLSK
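Stable Schneider cell line, Gal4 DNA-binding domain fused to ROR gamma, UAS-luciferase. Cmpd 1 hr RT → CuSO4 700 uM final → 20 hr RT → luciferase reagent 10 min → luminescence.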
uPA surface inh – qHTS for Inhibitors of Cell Surface uPA Generation. cell surface uPA generation assay, qHTS. Potency, µM (doses to about 38.3 µM), for the others: at the top dose activity change, negative = inhibition, usual class: inhibitors. AID 540303, 2011. 330,000 compounds, 0.31% hits; active = well fitted inhibition curve with a large enough effect; inconclusive = small, poorly fitted or top-dose-only effect; inactive = no such curve, though single readings can be large or run the other way; tested in mouse RAW 264.7 cells; also: % is scaled to controls: 0 for no effect and ±100 for the full control effect; nearly all actives have a fitted effect of over 55% in size
a7 integrin act – qHTS for Activators of Integrin-Mediated Alleviation for Muscular Dystrophy | 350,000 compounds, 0.064% hits | AID 624291, 2012 | alpha7betagal myoblasts, beta-gal FDG fluorescence, 48 h | Potency, µM (highest dose often 38.3 µM), without a hit: top-dose activation, most hits filed as activators;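 also: 100% = response of the positive control SU9516; nearly all actives have a fitted effect of over 60% in size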
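alpha7betagal+/- myoblasts (passage 13, 250/well) treated 48 h at 37C with compounds at 1:260 dilution of DMSO stock. Lysed, then beta-galactosidase activity read as FDG fluorescence (ex 480/em 540) after 30 min, with pre-read for autofluorescence.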
VP16 counter – VP16 counterscreen qHTS for inhibitors of ROR gamma transcriptional activity; AID 2546, 2010; 310,000 compounds, 3.5% hits; Potency, µM (series often up to 53.6 µM), for the others: at the top dose activity, negative = inhibition, actives largely listed as inhibitors; Drosophila S2 Gal4-VP16 UAS-luciferase, luminescence, 20 h;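 also: Gal4-VP16 expression switched on by copper sulfate through the metallothionein promoter; % is scaled to controls: 0 for no effect and ±100 for the full control effect; nearly all actives have a fitted effect of over 50% in size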
Chronic BCR inh – qHTS Assay to Find Inhibitors of Chronic Active B-Cell Receptor Signaling; ABC-DLBCL IkBa-CBG/CBR reporter, luminescence ratio, 4 h; Potency, µM (top dose mostly 46.1 µM), without a hit: top-dose activity change, negative = inhibition, actives largely listed as inhibitors; 340,000 compounds, 0.05% hits; active = well fitted inhibition curve with a large enough effect in the signal ratio, with a control signal flat, not every such curve was filed as active; inconclusive = small, poorly fitted or top-dose-only effect, or effect the other way, or a change in a side signal; the % refers to the signal ratio;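 also: plate controls were basal doxycycline-induced cells for no effect and cells given 10 µM MG132 for full effect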
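Cell line TMD8 (human ABC DLBCL), stably expressing tet-inducible CBG68-IkBa fusion and CBR; IMDM/0.5% FBS; cpd up to 46 uM; dox induction, 4 h, 37C/5% CO2; dual luminescence; green/red ratio; MG132 control.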
Numbers without * were called inactive; ? = inconclusive; nt = not tested or not shown; [ ] = dose if it differs, or a comment. Unless noted, calls follow the shape of the dose curve; as a rule, active = well fitted curve in the direction sought with a large enough effect; inconclusive = small, poorly fitted or top-dose-only effect, or another doubt; inactive = no such curve, though single readings can be large; an effect the other way counts as inactive or inconclusive. Potency is read from the fitted curve at half-maximal effect.

SMILES	Mito fusion act	RORg inh	uPA surface inh	a7 integrin act	VP16 counter	Chronic BCR inh
Cc1cc(Br)ccc1NC(=S)Nc1cccc([N+](=O)[O-])c1	4.3%	11.2µM*	-1.6%	25.7%	?	-0.7%
CC(C)CN1CN(Cc2ccccc2)CNC1=S	-6.9%	3.98µM*	6.3%	-9.7%	5.62µM*	7.0%
Cc1cc(C(F)(F)F)nn1CC(=O)Nc1cccnc1	0.2%	12.8%	12.3%	-11.8%	-6.4%	-7.2%
CC(=O)[C@H]1CC[C@H]2C3CC=C4C[C@@H](O)CC[C@]4(C)C3CC[C@]12C (stereo not given in full)	nt	-12.7%[10 µM]	nt	nt	-3.1%	nt
CCN(CC)CCNc1nc(-c2ccc(OC)cc2)c(-c2ccc(OC)cc2)s1	-0.1%	?	-20.0%	-75.3%	-9.7%	-18.1%
CCc1ccccc1NC(=O)c1ccc([N+](=O)[O-])s1	2.8%	14.1µM*	-13.6%	-52.3%	6.2%	8.7%
CCc1ccc(OC(=O)/C=C/c2ccco2)cc1	3.4%	10.3%	-7.0%	12.9%	0.7%	?
COc1ccccc1N1CCN(CCn2c(=O)[nH]c3c([nH]c4ccccc43)c2=O)CC1	nt	17.9%	nt	nt	-17.2%	nt
C/C(CCc1ccc2c(c1)OCO2)=N\NC(=O)c1ccc(C)cc1C	4.0%	0.6%	-5.5%	-3.6%	-2.5%	?
Clc1ccc(-c2c[n+](Cc3ccc(Br)cc3)c3n2CCCCC3)cc1	-0.2%	?	-10.6%	-40.3%	11.2µM*	0.4%
COc1ccc(C2=NN(c3ccc(C(=O)O)cc3)C(c3ccc(OC)c(OC)c3)C2)cc1 (stereo not given)	?	7.08µM*	-1.3%	41.9%	-15.4%	?
CC(C)=CCCC(C)C1CC[C@@]2(C)C3=C(CC[C@@]12C)C1(C)CCC(O)C(C)(C)C1CC3 (stereo not given in full)	nt	-33.8%	nt	nt	3.5%	nt
Cc1ccnc(SCc2cc(=O)c(OC(=O)c3ccc(Cl)c([N+](=O)[O-])c3)co2)n1	4.9%	10µM*	-2.0%	4.0%	11.2µM*	2.6%
COc1cc(/C=N/n2c(C3CCCCC3)n[nH]c2=S)cc(Br)c1O	3.5%	-42.3%	4.9%	7.2%	-22.0%	5.4%
O=C(Nc1cc(Cl)ccc1Cl)c1cc(S(=O)(=O)N2CCCc3ccccc32)ccc1F	nt	nt	nt	nt	nt	-1.8%
COCCNc1nc(-c2ccc(OC)cc2)c(-c2ccc(OC)cc2)s1	-6.5%	11.2µM*	20.8%	0.0%	-19.5%	-0.6%
CCN(CC)S(=O)(=O)c1ccc(C(=O)NNC2=NS(=O)(=O)c3ccccc32)cc1	-4.1%	0.2%	-5.2%	14.2%	-6.8%	7.5%
CCCCCC(O)/C=C/C=O (stereo not given)	nt	25.3%	nt	nt	-4.4%	nt
C=CCn1c(-c2c(C)nc3cc(C)ccn23)n[nH]c1=S	1.5%	?	0.2%	18.4%	?	1.0%
Cc1cccc(C(=O)NCC(=O)OCCOc2ccccc2Cl)c1	2.7%	nt	-0.4%	?	nt	?
CCOc1ccc(C2CC(=O)c3c([nH]c(C(=O)OC)c3C)C2)cc1OC (stereo not given)	-1.7%	28.9%	-3.8%	-3.3%	-12.5%	nt
Nc1nonc1-n1nnc(C(=O)N/N=C/c2cccc(Cl)c2Cl)c1CN1CCCC1	-2.8%	?	1.1%	-18.5%	?	-5.0%
COC(=O)c1c(NC(=O)CCc2ccc(C)o2)sc(C)c1C	14.4%	?	-12.8%	-2.7%	12.6µM*	3.9%
Cc1cccc(N2CCC(N=CN(C)C)=N2)c1	2.6%	-21.8%	-3.1%	-25.9%	2.7%	-6.2%
COc1cc(OC)c(N(C)S(=O)(=O)c2cccc(C(=O)NC3=NCCS3)c2)cc1Cl	-0.2%	10µM*	3.9%	21.0%	?	?
SMILES	Mito fusion act	RORg inh	uPA surface inh	a7 integrin act	VP16 counter	Chronic BCR inh
CCOC(=O)C1CCC(CN(Cc2c(Cl)cccc2Cl)S(=O)(=O)c2ccc(F)cc2)CC1 (stereo not given)	nt	nt	nt	nt	nt	6.4%
CCN(CC)c1ccc(/C=C/C(=O)C2C(=O)C=C(C)OC2=O)cc1 (stereo not given)	0.4%	12.6µM*	-6.4%	-7.8%	?	-3.7%
COc1ccc(NS(=O)(=O)c2csc(C(=O)Nc3ccccc3)c2)cc1	-8.8%	12.6µM*	-2.4%	-17.2%	20µM*	-0.2%
C=CCC1S/C(=N/N=C/c2cccs2)NC1=O (stereo not given)	14.0%	2µM*	-14.2%	-4.5%	5.62µM*	?
Fc1ccc(CNC(=S)NCc2ccccc2)cc1	-15.2%	11.2µM*	-0.9%	1.8%	?	-0.9%
CCCCn1c(/C=C/c2ccco2)nc2ccccc21	7.9%	12.6µM*	-0.2%	-9.3%	?	0.0%
O=C(COc1ccccc1)NCC(=O)N1CCCC1	4.0%	-0.1%	-1.4%	-10.9%	16.4%	2.7%
COc1ccc(CCNC(=O)c2cc(-c3ccc(C)cc3)nc3n[nH]c(-c4ccc(F)cc4)c23)cc1OC	nt	nt	nt	nt	nt	0.4%
CCCCc1ccc(NC(=S)NCCc2ccc(F)cc2)cc1	4.9%	2.24µM*	0.5%	10.3%	5.62µM*	?
Cc1ccccc1Nc1oc(-c2ccccc2)nc1-c1cccs1	nt	23.7%	nt	nt	-6.6%	nt
Cc1ccc2nc(NNC(=O)c3ccc4c(c3)OCCO4)sc2c1	5.9%	4.47µM*	1.9%	-4.2%	?	-2.6%
Cc1ccccc1C(=O)NC(=S)N(C)CCc1ccccn1	10.7%	7.08µM*	-0.8%	-1.9%	?	?
N#Cc1ccsc1NC(=O)c1ccccn1	-5.7%	2.82µM*	-3.7%	0.2%	5.01µM*	?
CCOc1cc(NC(=S)NCC2CCCO2)c(OCC)cc1NC(=O)c1ccc(F)cc1 (stereo not given)	8.5%	?	-0.7%	-12.4%	?	?
C[C@@H]1CN([C@H](C)CO)C(=O)CCCn2cc(nn2)CO[C@H]1CN(C)C(=O)Nc1ccnc(N2CCOCC2)c1	nt	nt	nt	4.1%	nt	nt
CC(=O)c1ccc(N2CCN(S(=O)(=O)c3ccc4c(c3)CC(C)N4C(=O)C3CC3)CC2)cc1 (stereo not given)	-2.8%	-40.9%	-1.4%	-8.0%	11.2µM*	8.8%
CN(C(=O)CSc1nc2ccccc2n1CCc1ccccc1)C1CCS(=O)(=O)C1 (stereo not given)	-4.6%	15.8µM*	5.7%	16.8%	?	8.9%
O=C(NNC1=NS(=O)(=O)c2ccccc21)c1ccc(Cl)cc1	7.1%	-41.8%	3.55µM*	-5.1%	?	?
CN(C)c1ccc(/C=N/NC(=O)c2ccc(Cl)cc2)cc1	-2.0%	8.91µM*	-5.1%	-6.1%	-10.0%	?
CCOC(=O)c1ccc(NC(=S)N2CCCC(C)C2)cc1 (stereo not given)	-5.0%	12.6µM*	5.3%	-22.1%	?	-11.4%
C#C[C@]1(O)CC[C@H]2[C@H]3CCC4=Cc5oncc5C[C@]4(C)[C@@H]3CC[C@]21C	nt	0.2%	nt	nt	-6.8%	nt
N#C/C(=C\c1ccccc1)C(=O)N(c1ccccn1)C1CCCCC1	19.4%	2.82µM*	-5.8%	11.0%	?	5.3%

Screening data deposited in PubChem by National Center for Advancing Translational Sciences (NCATS).
